# Source: PubChem (several laboratories)
# Compounds with a hit are over-represented: about 5.7% of the library has one in this group of screens.
# rCAG binder: molecules binding r(CAG) RNA repeats. r(CAG) RNA repeat, TO-PRO-1 dye displacement fluorescence. inhibition, % at 3 µM. actives 1.3% (n = 370,000). AID 651821;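 active = inhibition above the plate cutoff, the mean of all test compounds on that plate plus 3 SD, cut at about 35% in these data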;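 note: 0% = DMSO alone and 100% = 100 µM mitoxantrone as full dye displacement; higher means more dye released from RNA so lower well fluorescence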
# NR3A LBD binder: modulators (binders) of human NR3A ligand-binding domain | NR3A LBD differential scanning fluorimetry, Tm shift; 0% = protein alone, 100% = glycine-bound protein | Tm shift relative to glycine control, % at 25 µM | actives 2.5% (n = 340,000) | AID 1259313;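 active = melting temperature shift of at least 10% of the positive control shift, at one fixed dose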
# FAS TE block: FAS thioesterase (human) inhibition. P49327. recombinant FAS-TE, OMFH fluorogenic substrate, fluorescence endpoint. inhibition, % at 15 µM. actives 0.67% (n = 360,000);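 active = compounds whose normalised, plate-corrected inhibition of enzyme fluorescence in the single-dose primary screen is 50% or more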;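 note: 0% = DMSO with enzyme and 100% = substrate without enzyme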
# MPTP block: blocks calcium-induced mitochondrial swelling | isolated mouse mitochondria, Ca2+ swelling absorbance, 30 min | inhibition, % at 10 µM | actives 1.4% (n = 360,000);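 active = inhibition of 50% or more, scaled per plate between neutral and stimulator controls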;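 note: 0% = DMSO wells given calcium and 100% = 1 mM EGTA wells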
# Myeloid diff MLP: myeloid differentiation induction; ER-HoxA9 myeloid progenitors, lysozyme-GFP differentiation, flow cytometry; calls only at 10 µM; actives 1% (n = 360,000);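 active = normalized GFP-positive differentiation at or above the plate's own cutoff, the solvent-only control mean plus 3 SD; inconclusive = no clear call, values can overlap the other calls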;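 note: cells exposed to compound for four days before flow analysis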
# Rh123 counter: Rhodamine 123 counter-screen of mitochondrial pore hits; shares compounds with MPTP block; isolated mitochondria, membrane potential, Rhodamine 123 fluorescence; actives 78% (n = 5,000); AID 624504; inhibition, % at 10 µM; in the data active = inhibition above about 22%;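 note: 0% = DMSO vehicle and 100% = positive control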
# MPTP abs DR: dose response confirmation of mitochondrial permeability transition pore inhibitors; shares compounds with MPTP block; AID 651561; isolated mitochondria swelling, absorbance; actives 58% (n = 780); IC50, µM; in the data active = IC50 below about 20 µM
# MPTP counter DR: MPTP inhibitor counter-screen activity, dose response | shares compounds with MPTP block | isolated mitochondria counterscreen, fluorescence read-out | IC50, µM | actives 49% (n = 780); in the data active = IC50 below about 80 µM
# An asterisk follows results filed as active; i = inactive; ? = inconclusive; · = not tested or not shown; + = active, no number.
SMILES,rCAG binder,NR3A LBD binder,FAS TE block,MPTP block,Myeloid diff MLP,Rh123 counter,others
O=C(CN1C(=O)NC2(CCCCCC2)C1=O)c1cccs1,5.0,-0.1,-5.8,-2.5,i,·,
O=C(NNc1cccc(Cl)n1)Nc1ccc(Cl)cc1,-0.1,-1.3,-2.6,6.2,i,·,
O=C(CCC(=O)N(CC(=O)NC1CCCCC1)c1ccc(F)cc1)Nc1ccccn1,3.8,-0.6,-1.2,-0.5,i,·,
CCN(CC)C(=O)CN1C(=O)COCC1=O,0.7,-1.0,-5.8,-2.5,i,·,
Cc1onc(-c2ccccc2)c1CNC(=O)Nc1ccc(C(F)(F)F)cc1,1.4,10.9*,28.3,78.1*,i,83.0*,
CCN(CC)S(=O)(=O)c1cc(C(=O)OCC(=O)c2ccc3c(c2)NC(=O)CO3)ccc1Cl,4.0,0.5,3.6,85.1*,i,59.2*,
CC(C)c1cc(C(C)C)c(S(=O)(=O)N2CCC(C(=O)NCc3cccs3)CC2)c(C(C)C)c1,6.3,·,·,·,·,·,
O=C(NNc1ccnc2cc(Cl)ccc12)C1CCCCC1,3.0,1.9,-2.2,99.2*,i,90.3*,
CN1CCC(Oc2ccccc2Sc2ccccc2)CC1,-0.2,-0.7,-6.3,91.7*,i,-0.4,MPTP abs DR=10.5*;MPTP counter DR=33.9*
CCOC(=O)c1c(-c2ccccc2)oc2ccc(OCC(O)CN(C)C)cc12 (stereo not drawn),6.9,-1.0,-7.6,98.8*,i,-13.4,MPTP abs DR=6.51*;MPTP counter DR=>80
N=c1c2c(-c3ccccc3)c(-c3ccccc3)n(Cc3ccco3)c2ncn1CCCO,9.7,3.3,9.9,3.2,i,·,
COc1ccc(Br)cc1CN(C)CC(O)COc1ccc(Br)cc1 (stereo not drawn),-1.4,0.5,28.8,80.2*,i,-0.9,MPTP abs DR=18.3*;MPTP counter DR=41.7*
O=C(OCCCN1CCC2(CCCCC2)C1=O)c1ccccc1,-0.5,·,·,·,·,·,
CN(C)C(CNc1ccc(C(F)(F)F)cc1[N+](=O)[O-])c1ccccc1 (stereo not drawn),-5.6,-1.2,23.2,61.5*,i,1.4,MPTP abs DR=>100;MPTP counter DR=>80
O=[N+]([O-])c1cc(C(F)(F)F)ccc1NCCCCNS(=O)(=O)c1ccc2ccccc2c1,9.2,5.0,29.2,90.8*,i,78.7*,
Cc1cc(NC(=O)Cc2cn(C)c3ccccc23)ccc1Oc1cccnc1,5.1,·,·,·,·,·,
COc1ccc(Cl)cc1N(C(=O)Nc1cccc(Cl)c1)C1=NCC(C)S1 (stereo not drawn),-0.9,-3.0,17.2,92.0*,i,88.8*,
COC(=O)c1c(NC(=O)c2ccco2)sc2c1CCN(C(C)C)C2,-9.8,0.6,-7.0,-0.1,i,·,
COC(=O)C1=C(C)N(Cc2ccc(C(F)(F)F)cc2)C(=NCc2ccc(C(F)(F)F)cc2)NC1c1ccccc1C(F)(F)F (stereo not drawn),0.3,·,·,·,·,·,
COC(=O)C1=C(C)N(Cc2ccccc2C(F)(F)F)C(=NCc2ccc3c(c2)OCO3)NC1c1ccccc1C(F)(F)F (stereo not drawn),3.0,·,·,·,·,·,
Cc1cc(C)n(-c2ccc(C(=O)Nc3cccc(S(=O)(=O)N(C)C)c3)cc2)n1,0.7,3.0,17.4,3.2,i,·,
N#CCC[C@@H]1CC[C@]2(CCCN(C(=O)c3ccno3)C2)O1,-0.5,·,·,·,·,·,
Cc1noc(C)c1S(=O)(=O)N1CCCc2nc(-c3ccccc3)ccc21,2.0,·,·,·,·,·,
O=C(NC(Nc1nc2ccc([N+](=O)[O-])cc2s1)(C(F)(F)F)C(F)(F)F)c1cccnc1,11.8,0.5,4.3,86.8*,i,97.3*,
Cc1cc(NC(=O)CSc2nc(-c3ccccc3)c(C#N)c(=O)[nH]2)no1,16.0,-0.2,-5.7,-1.0,i,·,
SMILES,rCAG binder,NR3A LBD binder,FAS TE block,MPTP block,Myeloid diff MLP,Rh123 counter,others
Cc1csc2ncnc(N3CCN(C(=S)Nc4ccc(F)cc4F)CC3)c12,-0.3,2.9,1.2,82.5*,i,74.6*,
CCCCSCc1nc2nc(Cl)c(Cl)nc2[nH]1,0.7,·,12.2,71.8*,i,82.8*,
CN(c1ccccc1)S(=O)(=O)c1ccc(NC(=S)Nc2ccccc2)cc1,3.3,-4.7,9.0,96.2*,i,90.7*,
O=C(O)C1CC=CCC1C(=O)N1CCN(c2nc(-c3ccccc3)c3ccccc3n2)CC1 (stereo not drawn),6.0,-1.4,-11.2,82.6*,i,-11.3,MPTP abs DR=10.3*;MPTP counter DR=>80
COc1ccc(NC(=O)CSc2nc(O)cc(=O)n2-c2ccccc2OC)cc1,·,0.0,-11.4,-0.7,i,·,
Fc1cccc(NC(=S)NCc2ccc(Cl)cc2)c1,1.9,-1.0,6.7,96.1*,i,89.2*,
COc1ccc(S(=O)(=O)Nc2ccc3c(c2)C(=O)N([C@H](C)CO)C[C@H](C)[C@@H](CN(C)C(=O)Nc2ccc(C(F)(F)F)cc2)O3)cc1,12.7,-4.6,22.3,0.3,i,·,
CCOc1cc(CNCCO)cc(Br)c1OCc1ccccc1Cl,-0.6,-2.8,-10.9,82.2*,i,20.4*,
Cc1ccc(C)c(NC(=O)CSc2nc(C)cc(=O)[nH]2)c1,3.0,·,·,·,·,·,
Fc1cccc(Nc2nc(-c3ccncc3)nc3ccccc23)c1,2.1,-5.4,-2.7,84.6*,i,85.2*,
CC(C)(C)OC(=O)NCCCC[C@H](NC(=O)c1[nH]cnc1C(=O)N[C@@H](Cc1ccccc1)C(=O)OC(C)(C)C)C(=O)OC(C)(C)C,24.1,-17.6,21.4,-2.0,?,·,
COc1ccc(C(=O)NC(=S)Nc2nc(-c3ccc(OC)c(Br)c3)cs2)cc1Br,3.8,1.2,24.2,-0.7,i,·,
Cc1ccc2nc(Cl)c(C3CC(c4ccco4)=NN3C(=O)CCCC(=O)O)cc2c1 (stereo not drawn),3.1,0.9,-6.0,1.4,i,·,
COP(N)(=O)C(CC(C)C)NC(=O)OCc1ccccc1 (stereo not drawn),0.0,·,·,·,·,·,
CCCOC(=O)c1cccc(Nc2nc(-c3cccnc3)nc3ccccc23)c1,6.1,-16.7,18.2,65.7*,i,73.2*,
CCC1Sc2ccc(S(=O)(=O)Nc3ccc(OC)c(OC)c3)cc2NC1=O (stereo not drawn),4.5,1.2,4.9,95.1*,i,86.5*,
CCCn1nnc(NC(=O)c2cccc(Cl)c2)n1,1.6,0.1,-5.6,-3.0,i,·,
Cn1c(=O)c(C(=O)Nc2ncccc2O)c(O)c2ccccc21,-1.6,-1.2,0.6,73.5*,i,-8.4,MPTP abs DR=>100;MPTP counter DR=>80
O=[N+]([O-])/C(C=Nc1ccccc1O)=C\Nc1ccccc1O,-1.8,0.3,2.3,83.1*,?,0.5,
CCNC(=O)NC(=O)COC(=O)c1cccc(NS(=O)(=O)/C=C/c2ccccc2)c1,8.7,-5.6,-6.6,2.1,i,·,
CCCN1C(=O)c2n[nH]c(C)c2C1c1ccc(Br)cc1 (stereo not drawn),1.8,·,·,·,·,·,
